Source: the supplement of paper PMC11624193, “Coupling cellular drug-target engagement to downstream pharmacology with CeTEAM” (Nature Communications, 2024)
Where “and” joins values, the source holds several entries; their conditions need not be identical. Identical values can stand only once. Counter-ions that a name gives are not always drawn.

Biological target: PARP1 L713F-nLuc biosensor (HCT116) (UniProt P09874)
Experiment: PARP1 L713F-nLuc/akaLuc ratio relative to DMSO control (biosensor stabilization) (fold change); higher = more PARP1 biosensor stabilization (target engagement / stabilizer), active = hit call of the paper
Conditions: 24 h;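 active = log2 fold change beyond 2 SD from the library mean after excluding viability outliers; inactive = within 2 SD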
[1] = stock concentration (mM; final µM = stock mM x 1): 10
[2] = stock concentration (mM; final µM = stock mM x 1): 2

Chain of PARP1 L713F-nLuc biosensor (HCT116) (P09874 whole entry L713F, looked up): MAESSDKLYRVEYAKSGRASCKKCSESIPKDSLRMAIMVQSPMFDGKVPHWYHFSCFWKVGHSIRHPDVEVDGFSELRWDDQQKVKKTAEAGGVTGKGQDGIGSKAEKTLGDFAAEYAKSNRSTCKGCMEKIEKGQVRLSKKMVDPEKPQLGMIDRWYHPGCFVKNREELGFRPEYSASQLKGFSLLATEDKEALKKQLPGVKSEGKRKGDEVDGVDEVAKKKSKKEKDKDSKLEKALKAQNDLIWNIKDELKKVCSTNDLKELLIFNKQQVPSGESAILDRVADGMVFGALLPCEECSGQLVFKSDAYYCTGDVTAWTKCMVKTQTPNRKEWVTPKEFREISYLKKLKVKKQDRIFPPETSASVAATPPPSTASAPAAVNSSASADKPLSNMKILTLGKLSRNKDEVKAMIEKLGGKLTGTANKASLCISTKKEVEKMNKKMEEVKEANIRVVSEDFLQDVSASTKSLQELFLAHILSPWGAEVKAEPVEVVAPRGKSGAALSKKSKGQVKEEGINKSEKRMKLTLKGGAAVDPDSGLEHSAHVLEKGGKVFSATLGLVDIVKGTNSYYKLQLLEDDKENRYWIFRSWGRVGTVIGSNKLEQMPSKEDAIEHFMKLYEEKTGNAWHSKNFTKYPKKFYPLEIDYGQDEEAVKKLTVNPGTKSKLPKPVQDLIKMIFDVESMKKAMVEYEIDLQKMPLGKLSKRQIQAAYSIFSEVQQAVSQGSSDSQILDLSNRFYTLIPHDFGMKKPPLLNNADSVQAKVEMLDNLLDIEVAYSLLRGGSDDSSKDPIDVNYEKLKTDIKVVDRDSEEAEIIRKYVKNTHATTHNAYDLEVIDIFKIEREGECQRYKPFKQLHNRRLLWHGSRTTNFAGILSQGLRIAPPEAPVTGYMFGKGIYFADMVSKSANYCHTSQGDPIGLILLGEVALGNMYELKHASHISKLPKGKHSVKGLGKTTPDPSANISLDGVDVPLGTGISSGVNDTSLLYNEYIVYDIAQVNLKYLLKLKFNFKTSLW

| SMILES | PARP1 L713F-nLuc/akaLuc ratio [1] | PARP1 L713F-nLuc/akaLuc ratio [2] |
| --- | --- | --- |
| CC1(C)CCC(CN2CCN(c3ccc(C(=O)NS(=O)(=O)c4ccc(NCC5CCOCC5)c([N+](=O)[O-])c4)c(Oc4cnc5[nH]ccc5c4)c3)CC2)=C(c2ccc(Cl)cc2)C1 [Venetoclax (ABT-199, GDC-0199)] | 0.901 (inactive) |  |
| COc1cc(N2CCC(N3CCN(C)CC3)CC2)ccc1Nc1ncnc(Nc2ccccc2S(=O)(=O)C(C)C)n1 | 0.97 (inactive) |  |
| Nc1nc(=O)n([C@H]2C[C@H](O)[C@@H](CO)O2)cc1F [5-Fluoro-2'-deoxycytidine] | 0.559 (inactive) |  |
| Nc1ncc(-c2cnn(CCO)c2)c2scc(-c3ccc(NC(=O)Nc4cccc(F)c4)cc3)c12 [Ilorasertib (hydrochloride)] | 0.906 (inactive) |  |
| CN(C(=O)c1ccc(F)cc1C(F)(F)F)C1CCN(c2nnc(-c3ccnn3C)c3ccccc23)CC1 |  | 1.11 (inactive) |
| CN1CCN(c2ccc(C(=O)Nc3ccc([C@@H]4C[C@H]4N)cc3)cc2)CC1 | 0.684 (inactive) |  |
| CNC(=O)c1nnc(NC(=O)C2CC2)cc1Nc1cccc(-c2ncn(C)n2)c1OC [Deucravacitinib] | 0.748 (inactive) |  |
| CCCCCCCCCCCCC/C=C/[C@@H](O)[C@@H](N)CO [D-erythro-Sphingosine] | 1.21 (inactive) |  |
| Cn1cc(-c2cnn3c(N)c(Br)c([C@@H]4CCCNC4)nc23)cn1 |  | 2.66 (inactive) |
| COc1cc(CCc2cc(NC(=O)c3ccc(N4CC(C)NC(C)C4)cc3)n[nH]2)cc(OC)c1 (stereo unspecified) | 0.745 (inactive) |  |
| O=C(O)c1ccc(CN2CCC(CN[C@@H]3C[C@H]3c3ccccc3)CC2)cc1 | 0.815 (inactive) and 0.79 (inactive) and 0.987 (inactive) |  |
| C=CC(=O)Nc1cccc(CNc2nc(Nc3ccc(N4CCN(C)CC4)cc3OC)ncc2Cl)c1 | 1.54 (inactive) |  |
| C=CC(=O)Nc1cc2c(Nc3ccc(F)c(Cl)c3)ncnc2cc1OCCCN1CCOCC1 [Canertinib (CI-1033)] |  | 1.01 (inactive) |
| CCCCNc1ncc(C(=O)NCc2ccc(-n3ccnc3)cc2)c(NC2CCC(O)CC2)n1 (stereo unspecified) | 0.954 (inactive) |  |
| Nc1ccn([C@@H]2O[C@H](CO)[C@@H](O)C2(F)F)c(=O)n1 [Gemcitabine] | 0.416 (inactive) |  |
| CC[C@@](C)(Nc1ccnc(-c2c[nH]c3ncccc23)n1)C(=O)NCC(F)(F)F [Decernotinib (VX-509)] | 0.506 (inactive) |  |

| SMILES | PARP1 L713F-nLuc/akaLuc ratio [1] | PARP1 L713F-nLuc/akaLuc ratio [2] |
| --- | --- | --- |
| CC(=O)Nc1ccccc1-c1cccc2c1[nH]c1ccccc12 | 0.622 (inactive) |  |
| Nc1c(S(=O)(=O)c2ccccc2)c2nc3ccccc3nc2n1-c1ccc(F)cc1 | 1.04 (inactive) |  |
| CCN(CC)CCCC[C@H](NC(=O)[C@H](CC(C)C)NC(=O)[C@H](C)NC(=O)[C@H](Cc1ccccc1)NC(=O)c1ccc(C(C)(C)C)cc1)C(=O)N[C@@H](CO)C(=O)OC | 1.47 (inactive) |  |
| CN(C)CCCCCCNC(=O)c1cccc(-c2cc(O)c3ncccc3c2)c1 | 0.363 (inactive) |  |
| Clc1ccc(-c2csc(NN=C3CCCC3)n2)cc1 | 0.775 (inactive) |  |
| C[C@@H](Oc1cc(-n2cnc3ccc(CN4CCN(C)CC4)cc32)sc1C(N)=O)c1ccccc1C(F)(F)F | 0.601 (inactive) |  |
| CN1CCc2c(c3ccccc3n2Cc2ccc(C(=O)NO)cc2)C1 [Tubastatin A] | 1.26 (inactive) |  |
| Cc1ncc(Cl)cc1NCc1ccc(C(=O)N[C@@H](CC2CCCC2)C(=O)NC2CC2)s1 | 0.585 (inactive) |  |
| CCCCCOC(=O)Nc1nc(=O)n([C@@H]2O[C@H](C)[C@@H](O)[C@H]2O)cc1F [Capecitabine] | 0.759 (inactive) |  |
| Nc1ccc(S(=O)(=O)NCCc2ccccc2)cc1 | 0.888 (inactive) |  |
| Nc1nc(OCc2cc(Br)cs2)c2ncn(CCCCCCCCO[C@@H]3O[C@H](CO)[C@@H](O)[C@H](O)[C@H]3O)c2n1 [O6BTG-octylglucoside] | 0.863 (inactive) |  |
| CC1(N)CCN(c2cccnc2NC(=O)c2nc(-c3ncccc3C(F)(F)F)cnc2N)CC1 [Darovasertib] | 0.6 (inactive) |  |
| Cn1c(=O)c2c(ncn2CC(=O)O)n(C)c1=O [Acefylline] | 0.921 (inactive) |  |
| NC(=O)c1ccccc1 [Benzamide] | 1.08 (inactive) |  |
| Cc1ccc(C(=O)Nc2cccc(C(F)(F)F)c2)cc1Nc1nc(-c2cccnc2)nc2c1cnn2C | 0.656 (inactive) |  |
